Laboratory results reported in the supplement of paper PMC12024424.
Structures can show the parent of a compound that is named as a salt.

These compounds were tested on Staphylococcus aureus Sa2 (MRSA, cystic fibrosis isolate) (assay: growth reduction vs untreated control (viable cell count); higher = stronger antibacterial activity; extreme values may be limits of the assay). Conditions: 0.1 mM; 24 h.
Protocol: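 Single-dose screen of the MedChem Express Drug Repurposing Library (0.1 mM, 1% DMSO) against planktonic MRSA S. aureus Sa2 (CF isolate) in TSB in 96-well plates, 37 °C aerobic, 24 h. Assays were run in triplicate and repeated twice.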
`Fc1ccc(C(c2ccc(F)cc2)N2CCN(C/C=C/c3ccccc3)CC2)cc1` [Flunarizine (dihydrochloride)] was tested, and the growth reduction was 98%. `O=C(O)Cc1cc(I)c(Oc2ccc(O)c(I)c2)c(I)c1` [Tiratricol] gave a growth reduction of 100%. `Cc1cc(OCCCS(C)(=O)=O)cc(C)c1-c1cccc(COc2ccc3c(c2)OC[C@H]3CC(=O)O)c1` [Fasiglifam] showed a growth reduction of 100%. `O=C(O)CNC(=O)c1nc(Cl)c2ccccc2c1O` was tested, and the growth reduction was 100%. Compound `Cc1ncc(NC(=O)c2ccc(CN3CCN(C)CC3)c(C(F)(F)F)c2)cc1Nc1nccc(-c2cccnc2)n1` [Flumatinib] has a growth reduction of 100%. `Clc1ccc(Nc2nnc(Cc3ccncc3)c3ccccc23)cc1` [Vatalanib (dihydrochloride)] showed a growth reduction of 100%. Work on `CC(C)C[C@@H](C(=O)N[C@H](C(=O)OC1CCCC1)c1ccccc1)[C@H](O)C(=O)NO` [Tosedostat] yielded a growth reduction of 100%. Work on `Cn1cc(-c2ccncc2)c(-c2ccc(OCc3ccc4ccccc4n3)cc2)n1` [Mardepodect] yielded a growth reduction of 93%. Compound `OC(c1cc(C(F)(F)F)nc2c(C(F)(F)F)cccc12)C1CCCCN1` (stereo not given) [Mefloquine (hydrochloride)] has a growth reduction of 100%. With `COc1cc(/C=C/c2ccc(O)cc2)cc(OC)c1` [Pterostilbene] the growth reduction was 100%. In the case of `Clc1ccc(CSC(Cn2ccnc2)c2ccc(Cl)cc2Cl)cc1` (stereo not given) [Sulconazole (mononitrate)], the growth reduction was 100%. With `C=CCc1ccc(O)c(-c2cc(CC=C)ccc2O)c1` [Magnolol] the growth reduction was 100%. `CCN1CCN(c2ccc(Nc3cc(N(C)C(=O)Nc4c(Cl)c(OC)cc(OC)c4Cl)ncn3)cc2)CC1` [Infigratinib] showed a growth reduction of 100%. `C=CC(=O)Nc1cc(Nc2nccc(-c3cn(C)c4ccccc34)n2)c(OC)cc1N(C)CCN(C)C` [Osimertinib mesylate] gave a growth reduction of 100%. `COc1cccc2c1C(=O)c1c(O)c3c(c(O)c1C2=O)C[C@@](O)(C(=O)CO)C[C@@H]3O[C@H]1C[C@H](N)[C@@H](O)[C@H](C)O1` [Epirubicin (hydrochloride)] showed a growth reduction of 100%. In the case of `CC(C)COc1ccc(CNC(=O)N(Cc2ccc(F)cc2)C2CCN(C)CC2)cc1` [Pimavanserin tartrate], the growth reduction was 100%. For `CN1CCN(c2ccc(C(=O)Nc3n[nH]c4ccc(Cc5cc(F)cc(F)c5)cc34)c(NC3CCOCC3)c2)CC1` [Entrectinib], the growth reduction was 96%. `Cc1cc(CC(C)CC(C)(C)C)n(O)c(=O)c1` (stereo not given) [Piroctone olamine] was tested, and the growth reduction was 100%. For `C[C@]1(O)C[C@@H](c2nc(-c3ccc4ccc(-c5ccccc5)nc4c3)c3c(N)nccn32)C1` [Linsitinib], the growth reduction was 100%. `CCc1oc2ccccc2c1C(=O)c1cc(Br)c(O)c(Br)c1` [Benzbromarone] showed a growth reduction of 100%. For `Cc1cccc(/C=N/Nc2cc(N3CCOCC3)nc(OCCc3ccccn3)n2)c1` [Apilimod (mesylate)], the growth reduction was 93%. `CCCc1nc2c(C)cc(-c3nc4ccccc4n3C)cc2n1Cc1ccc(-c2ccccc2C(=O)O)cc1` [Telmisartan] showed a growth reduction of 100%. `C#C[C@]1(OC(C)=O)CC[C@H]2[C@@H]3CCC4=C[C@@H](OC(C)=O)CC[C@@H]4[C@H]3CC[C@@]21C` [Ethynodiol diacetate] gave a growth reduction of 94%. Compound `Clc1ccc(C(c2ccccc2Cl)C(Cl)Cl)cc1` (stereo not given) [Mitotane] has a growth reduction of 100%. Compound `Cc1ccc(-c2cc(C(F)(F)F)nn2-c2ccc(S(N)(=O)=O)cc2)cc1` [Celecoxib] has a growth reduction of 90%. `C[C@@H](NCCCc1cccc(C(F)(F)F)c1)c1cccc2ccccc12` [Cinacalcet] showed a growth reduction of 100%. For `O=C(NCC12CC3CC(CC(C3)C1)C2)c1cc(CCCNCCCO)ccc1Cl` [AZD9056 (hydrochloride)], the growth reduction was 100%. In the case of `Cc1cc(Nc2ncnc3ccc(NC4=NC(C)(C)CO4)cc23)ccc1Oc1ccn2ncnc2c1` [Tucatinib], the growth reduction was 92%. Work on `C#C[C@]1(O)CC[C@H]2[C@@H]3CCc4cc(O)ccc4[C@H]3CC[C@@]21C` [Ethynyl Estradiol] yielded a growth reduction of 100%. For `Cn1ncc(Cl)c1-c1cc(C(=O)N[C@H](CN)Cc2cccc(F)c2)sc1Cl` [Afuresertib], the growth reduction was 100%. Work on `Cc1ccc(C(=O)Nc2ccc(CN3CCN(C)CC3)c(C(F)(F)F)c2)cc1C#Cc1cnc2cccnn12` [Ponatinib] yielded a growth reduction of 95%. With `CC(=O)c1cc2c(o1)C(=O)c1ccccc1C2=O` [Napabucasin] the growth reduction was 100%. `CCCCCOc1ccccc1/C(=C\SC)n1ccnc1` [Neticonazole] gave a growth reduction of 100%. For `N[C@@H]1CC[C@@H](c2ccc(Cl)c(Cl)c2)c2ccccc21` [Dasotraline (hydrochloride)], the growth reduction was 100%. `Cc1cnc(NC(=O)Nc2cc(Br)c(C)cc2OC[C@@H]2CNCCO2)cn1` [Rabusertib] was tested, and the growth reduction was 100%. `C=C[C@@H]1C[C@]1(NC(=O)[C@@H]1C[C@@H]2CN1C(=O)[C@H](C(C)(C)C)NC(=O)O[C@@H]1C[C@H]1CCCCCc1nc3ccc(OC)cc3nc1O2)C(=O)NS(=O)(=O)C1CC1` [Grazoprevir hydrate] was tested, and the growth reduction was 100%. `CC(C)(C)c1nc(-c2cccc(NS(=O)(=O)c3c(F)cccc3F)c2F)c(-c2ccnc(N)n2)s1` [Dabrafenib (Mesylate)] gave a growth reduction of 90%. `O=C(NC(=Nc1cc(C(F)(F)F)[nH]n1)Nc1cc(F)cc(Cl)c1)c1cccc(Cl)c1` [Parimifasor] showed a growth reduction of 100%. With `CC(=O)[C@]1(O)Cc2c(O)c3c(c(O)c2[C@@H](O[C@H]2C[C@H](N)[C@H](O)[C@H](C)O2)C1)C(=O)c1ccccc1C3=O` [Idarubicin (hydrochloride)] the growth reduction was 100%. Work on `NC(=O)c1cccc2cn(-c3ccc([C@@H]4CCCNC4)cc3)nc12` [Niraparib (tosylate)] yielded a growth reduction of 99%.
